# According to paper PMC8384837, “Expanding the binding specificity for RNA recognition by a PUF domain”:
# How the values were obtained:
# Assay in all cases: yeast three-hybrid, YBZ-1, SC-Leu-His + 0.5 mM 3-AT, 4 days
# Conditions in all cases: tags: N-Gal4 AD-HA kept; label: inside an RPR1-promoter hybrid RNA with tandem MS2 sites; ssRNA
# PUM1 PUF domain R6-WYG = biological target: T1, PUM1 PUF domain R6-WYG (Homo sapiens, UniProt Q14671 828-1176, N1043W;Q1047G)
# T1 sequence: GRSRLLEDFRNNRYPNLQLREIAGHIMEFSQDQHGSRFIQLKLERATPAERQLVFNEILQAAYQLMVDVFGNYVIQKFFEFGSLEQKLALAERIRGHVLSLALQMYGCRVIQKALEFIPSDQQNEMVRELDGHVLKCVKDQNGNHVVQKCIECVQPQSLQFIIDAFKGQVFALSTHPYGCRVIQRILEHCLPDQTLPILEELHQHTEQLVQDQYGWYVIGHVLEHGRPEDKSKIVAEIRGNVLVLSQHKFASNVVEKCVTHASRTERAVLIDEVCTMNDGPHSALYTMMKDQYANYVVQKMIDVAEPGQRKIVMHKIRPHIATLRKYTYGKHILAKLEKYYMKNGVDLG
# Procedure, shortened: (§1)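 Matching RNA elements and Pumilio-1 PUF domain libraries, randomized at the three base-contacting residues of every repeat, were co-expressed from a centromeric plasmid in strain YBZ-1 (LexA–MS2 coat fusion, HIS3 reporter). The repeat regions were PCR-amplified and Illumina-sequenced from cells grown four days on SC-Leu (input) or SC-Leu-His + 0.5 mM 3-AT (selection). The interaction score is the log change in variant frequency from input to selection. It is computed in log2, with a pseudocount of 1 for absent variants.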
# PUM1 PUF domain R2-GWD = PUM1 PUF domain R2-GWD (Homo sapiens, UniProt Q14671 828-1176, N899G;Y900W;Q903D)
# Procedure, shortened: as §1
# PUM1 PUF domain R3-LYG = PUM1 PUF domain R3-LYG (Homo sapiens, UniProt Q14671 828-1176, C935L;R936Y;Q939G)
# Procedure, shortened: as §1
# PUM1 PUF domain R8-KHS = PUM1 PUF domain R8-KHS (Homo sapiens, UniProt Q14671 828-1176, N1122K;Y1123H;Q1126S)
# Procedure, shortened: as §1
# PUM1 PUF domain R3-MSN = PUM1 PUF domain R3-MSN (Homo sapiens, UniProt Q14671 828-1176, C935M;R936S;Q939N)
# Procedure, shortened: as §1
# PUM1 PUF domain R1-TSR = PUM1 PUF domain R1-TSR (Homo sapiens, UniProt Q14671 828-1176, S863T;R864S;Q867R)
# Procedure, shortened: as §1
# PUM1 PUF domain R1-QLD = PUM1 PUF domain R1-QLD (Homo sapiens, UniProt Q14671 828-1176, S863Q;R864L;Q867D)
# Procedure, shortened: as §1
# PUM1 PUF domain R3-RSC = PUM1 PUF domain R3-RSC (Homo sapiens, UniProt Q14671 828-1176, C935R;R936S;Q939C)
# Procedure, shortened: as §1
# PUM1 PUF domain R4-MPG = PUM1 PUF domain R4-MPG (Homo sapiens, UniProt Q14671 828-1176, N971M;H972P;Q975G)
# Procedure, shortened: as §1
# PUM1 PUF domain R5-RSI = PUM1 PUF domain R5-RSI (Homo sapiens, UniProt Q14671 828-1176, C1007R;R1008S;Q1011I)
# Procedure, shortened: as §1
sequence,measurement,setting,value
GGCUAGAACUAGUGGAUCCCCCGGCGCCCGGCGGCUCGAGCCCGGGUAAGUGUAAAUAGUCUGCAUGCCGCCGGGCGCCAUGCCUGCAGGUCGACUCUAGAAAACAUG,binding signal,PUM1 PUF domain R6-WYG,3.19 log2 enrichment (interaction score)
same,binding signal,PUM1 PUF domain R2-GWD,1.77 log2 enrichment (interaction score)
same,binding signal,PUM1 PUF domain R3-LYG,2.65 log2 enrichment (interaction score)
same,binding signal,PUM1 PUF domain R8-KHS,4.58 log2 enrichment (interaction score)
GGCUAGAACUAGUGGAUCCCCCGGCGCCCGGCGGCUCGAGCCCGGGUAAGUGUAAGUAGUCUGCAUGCCGCCGGGCGCCAUGCCUGCAGGUCGACUCUAGAAAACAUG,binding signal,PUM1 PUF domain R3-LYG,6.19 log2 enrichment (interaction score)
same,binding signal,PUM1 PUF domain R3-MSN,2.68 log2 enrichment (interaction score)
GGCUAGAACUAGUGGAUCCCCCGGCGCCCGGCGGCUCGAGCCCGGGUAAGUGUAAAUUGUCUGCAUGCCGCCGGGCGCCAUGCCUGCAGGUCGACUCUAGAAAACAUG,binding signal,PUM1 PUF domain R1-TSR,0.81 log2 enrichment (interaction score)
same,binding signal,PUM1 PUF domain R1-QLD,4.86 log2 enrichment (interaction score)
GGCUAGAACUAGUGGAUCCCCCGGCGCCCGGCGGCUCGAGCCCGGGUAAGUGUAAUUAGUCUGCAUGCCGCCGGGCGCCAUGCCUGCAGGUCGACUCUAGAAAACAUG,binding signal,PUM1 PUF domain R3-LYG,4.62 log2 enrichment (interaction score)
same,binding signal,PUM1 PUF domain R3-RSC,3.04 log2 enrichment (interaction score)
GGCUAGAACUAGUGGAUCCCCCGGCGCCCGGCGGCUCGAGCCCGGGUAAGUGUACAUAGUCUGCAUGCCGCCGGGCGCCAUGCCUGCAGGUCGACUCUAGAAAACAUG,binding signal,PUM1 PUF domain R4-MPG,2.9 log2 enrichment (interaction score)
GGCUAGAACUAGUGGAUCCCCCGGCGCCCGGCGGCUCGAGCCCGGGUAAGUGUCAAUAGUCUGCAUGCCGCCGGGCGCCAUGCCUGCAGGUCGACUCUAGAAAACAUG,binding signal,PUM1 PUF domain R5-RSI,2.24 log2 enrichment (interaction score)
GGCUAGAACUAGUGGAUCCCCCGGCGCCCGGCGGCUCGAGCCCGGGUAAGUGUAAAGAGUCUGCAUGCCGCCGGGCGCCAUGCCUGCAGGUCGACUCUAGAAAACAUG,binding signal,PUM1 PUF domain R2-GWD,10.1 log2 enrichment (interaction score)
GGCUAGAACUAGUGGAUCCCCCGGCGCCCGGCGGCUCGAGCCCGGGUAAGUGUUAAUAGUCUGCAUGCCGCCGGGCGCCAUGCCUGCAGGUCGACUCUAGAAAACAUG,binding signal,PUM1 PUF domain R5-RSI,3 log2 enrichment (interaction score)
